# Assay outcomes as filed in PubChem.
# The list is not random: actives were taken first. Their share in the collection is about 7.4%.
# NPC1 promoter act: NPC1 promoter activation; Potency, µM (highest dose often 9.22 µM), inactives show at the top dose activation, hits mostly activators; Huh7 NPC1 promoter luciferase reporter, 24 h; hit rate 2.4% among 320,000; note: % of control where 0% means no effect; nearly all actives have a fitted effect of over 60% in size
#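 Compounds in DMSO were transferred onto Huh7 NPC1-luciferase reporter cells pre-incubated 2 h; after 24 h at 37 °C, Amplite reagent was dispensed and luminescence recorded 10 min later.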
# ELG1 genotoxic: genotoxicity induction in ELG1-luciferase HEK293T cells. Potency, µM (titrated, usually from 46 µM), without a hit: top-dose activity change, positive = activation, usual class: activators. AID 504466. HEK293T ELG1-luciferase reporter, luminescence, 16 h. hit rate 1.3% among 330,000; note: % of control where 0% means no effect; nearly all actives have a fitted effect of over 60% in size
#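 Luminescence read-out: rising ELG1-luciferase signal, reflecting elevated ELG1 protein under genetic stress, flags genotoxic compounds. Cells were treated for 16 hr at 37 °C before ONE-Glo detection.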
# FLuc modulator: inhibits or activates purified firefly luciferase, miR-21 counter-screen; P08659; hit rate 6.9% among 360,000; Potency, µM (top dose mostly 57.5 µM), for the others: at the top dose activity change, negative = inhibition, hits mostly inhibitors; AID 588342; purified FLuc, Km substrates, luminescence inhibition;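 note: plate controls were vehicle for no effect and reference inhibitor for full effect; nearly all actives have a fitted effect of over 55% in size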
# Target sequence (P08659 whole entry, looked up): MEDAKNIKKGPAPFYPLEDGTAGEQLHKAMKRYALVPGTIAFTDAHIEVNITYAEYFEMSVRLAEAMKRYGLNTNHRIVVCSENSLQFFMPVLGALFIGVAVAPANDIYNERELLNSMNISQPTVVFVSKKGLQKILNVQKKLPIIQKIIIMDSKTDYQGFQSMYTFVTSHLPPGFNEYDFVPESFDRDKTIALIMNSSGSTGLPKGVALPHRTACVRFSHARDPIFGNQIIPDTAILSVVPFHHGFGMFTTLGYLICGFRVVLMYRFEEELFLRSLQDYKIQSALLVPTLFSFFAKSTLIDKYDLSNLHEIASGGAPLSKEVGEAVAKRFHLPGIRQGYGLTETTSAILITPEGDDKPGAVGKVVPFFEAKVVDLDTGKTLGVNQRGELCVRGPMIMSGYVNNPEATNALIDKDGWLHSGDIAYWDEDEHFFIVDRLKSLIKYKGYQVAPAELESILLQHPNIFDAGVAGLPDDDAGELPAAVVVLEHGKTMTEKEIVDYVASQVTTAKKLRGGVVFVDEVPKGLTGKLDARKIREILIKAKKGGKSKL
#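 Purified P. pyralis luciferase (10nM final) with 10uM D-luciferin and 10uM ATP (Km levels) in 50mM Tris acetate pH 7.5, 10mM Mg acetate, 0.01% Tween-20, 0.05% BSA; qHTS 6-point titration, ~60 µM downward; luminescence read.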
# SMN2 splice enh: SMN2 splice variant enhancement | HEK293 SMN2-luciferase splicing reporter, luminescence, 30-36 h | Potency, µM (highest dose often 46.1 µM), for the others: at the top dose activity change, positive = activation, usual class: activators | hit rate 2.8% among 210,000; note: % of control where 0% means no effect; nearly all actives have a fitted effect of over 55% in size
#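 HEK293 cells carry an SMN2 minigene-luciferase reporter in which exon 7 inclusion puts luciferase in frame. Cells were seeded at 2000 cells/well, attached for 10-12 hours, then exposed to compounds for 30-36 hours at 37C before ONE-Glo luminescence.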
# Rab9 prom act: activators of Rab9 promoter. Huh7 Rab9 promoter-luciferase reporter, luminescence, 24 h. Potency, µM (titrated, usually from 9.22 µM), for the others: at the top dose activation, negative = inhibition, most hits filed as activators. AID 485297. hit rate 2.8% among 320,000; note: % of control where 0% means no effect; nearly all actives have a fitted effect of over 60% in size
#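 Luminescence read-out: Huh7 cells stably expressing Rab9-luciferase, treated 24 h with compound at 37 °C, then lysed with luciferase reagent for 10 min at ambient before reading.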
# The depositor's hits bear a star; ? = inconclusive; . = no result given; [ ] = another dose, or the depositor's remark. Calls come from the whole dose curve; as a rule, active = well fitted curve in the direction sought with a large enough effect; inconclusive = small, poorly fitted or top-dose-only effect, or another doubt; inactive = no such curve, though single readings can be large; an effect the other way counts as inactive or inconclusive. Potency is the fitted concentration of half-maximal effect.
SMILES,NPC1 promoter act,ELG1 genotoxic,FLuc modulator,SMN2 splice enh,Rab9 prom act
CCN(CC)C(=O)C1=CC(c2ccc3c(c2)OCO3)=NS(=O)(=O)N1C,.,.,-11%,.,.
COc1ccc(N2CC(C(=O)N/N=C/c3cc([N+](=O)[O-])ccc3O)CC2=O)cc1 (stereo not drawn),-3%,0%,?,-34%,-1%
Cc1nc2n(c(=O)c1CCN1CCC(c3noc4cc(F)ccc34)CC1)CCCC2O (stereo not drawn),7%[46.1 µM],.,.,.,-2%[46.1 µM]
CCNc1nc(Oc2ccc(C(=O)OC)cc2)nc(N(C)C)n1,0%,1%,3%,-19%,-3%
Cc1cc(C(F)(F)F)c(C#N)c(SCC(=O)Nc2nc3ccccc3s2)n1,1.3µM*,0.23µM*,1.2µM*,-88%,0.4µM*
CC(C)(C)c1ccc(C(=O)Nc2ncn[nH]2)cc1,2.2µM*,?,9.5µM*,10µM*,2.5µM*
COc1ccc(CNc2ncnc3c2nc2n3CCCC2)cc1,.,.,-7%,.,.
CC(C)(C)c1ccc(OC(=O)Nc2ccc(O)c(C(=O)O)c2)cc1,-1%,6%,1.2µM*,-13%[9.22 µM],3%
Cn1ncc2c1ncn1nc(COc3ccc4ccccc4c3)nc21,10%,-1%,-13%,-4%,13%
Nc1ccc(-c2nnc(-c3ccc(N)cc3)o2)cc1,3.5µM*,16µM*,3.4µM*,.,3.5µM*
CCN1C(=O)c2ccc(C(=O)NCc3ccccc3)cc2C1=O,6%,1%,-3%,-1%,2%
O=C1NC(=O)/C(=C\c2ccc(Oc3cnccn3)cc2)S1,?,?,13µM*,?,2.8µM*
O=C(Nc1nc(-c2ccccc2)cs1)C1c2ccccc2Oc2ccccc21,0%,-6%,3%,30%,1%
COc1ccc(Nc2ncnc3c2nc2n3CCCC2)cc1Cl,.,.,19µM*,.,.
Cc1c(C(=O)O)cccc1-c1ccc(/C=N/Nc2ccc(Br)cc2)o1,?,?,12µM*,.,?
CC1(C)Cc2nc3sc4c(=O)n(CC(=O)NCc5ccccc5)cnc4c3cc2CO1,-13%,10%,?,16%,-6%
CCc1ccccc1Nc1ncnc2c1cnn2-c1ccc(Cl)cc1,.,.,12µM*,.,.
O=C(NC1CCCCC1)c1cc(-c2ccccc2Cl)on1,?,21µM*,?,.,2.8µM*
NC(=O)c1cc(S(=O)(=O)N2CCOCC2)cs1,-4%,2%,2%,.,0%
Cc1cc(C)c2nc3nc(C)c(C)cc3c(N)c2c1,-17%,13%,17µM*,-79%,-29%
C[C@H](NC(=O)c1ccco1)C(=O)Nc1cc(S(=O)(=O)N2CCCC2)ccc1OCC(F)(F)F,.,0%,.,.,.
Cc1ccc2nc(-c3ccc(NC(=O)CN(c4ccccc4C)S(C)(=O)=O)cc3)sc2c1,?,?,2.4µM*,11µM*,3.2µM*
COc1ccccc1Nc1nc(-c2c(C)[nH]c3ccccc23)cs1,15%,11%,11µM*,14µM*,16%
CCCCNC(=O)COC(=O)c1c2c(nc3ccccc13)/C(=C/c1cccs1)CC2,-32%,-12%,7.6µM*,11µM*,-30%
COc1cccc(-c2nc3sc4c(c3c(=O)[nH]2)CCCCC4)c1,?,?,0.15µM*,0.89µM*,?
SMILES,NPC1 promoter act,ELG1 genotoxic,FLuc modulator,SMN2 splice enh,Rab9 prom act
COC(CNC(=O)C(=O)NCC1CCCN1S(=O)(=O)c1cccs1)OC (stereo not drawn),4%,-4%,6%,.,0%
Cc1cccc(NC(=O)c2oc3ccccc3c2NC(=O)c2cc(=O)c3ccc(C)cc3o2)c1,.,.,-1%,7%,.
COc1ccc(NC(=O)Cc2nnc(SCC(=O)Nc3ccccc3)n2C)cc1,3%,2%,17µM*,.,6%
COc1cccc(CSc2nnc(-c3ccc(F)cc3)o2)c1,0%,5%,2%[2.3 µM],14%,12%
CCOc1ccccc1NC(=O)c1ccc2c(=O)n3c(nc2c1)CCCCC3,11%,-6%,?,.,4%
COc1ccc([C@H]2CC(=O)C=C(c3cccc(OCc4ccccc4)c3)C2)cc1,0%,-3%,1%,.,-1%
O=C(c1cc2ccccc2[nH]1)N(Cc1cccnc1)CC1CCCN(C2CCCCC2)C1 (stereo not drawn),-3%,5%,?,.,0%
CCN(CC)C(=O)c1ccccc1NC(=O)c1cccc(S(=O)(=O)N2CCC(C)CC2)c1,.,.,1%,.,.
Cc1ccc2c(c1)cc1c(=O)[nH]ncn12,?,?,21µM*,-5%,?
COC(=O)CC1C(=O)NCCN1C(=O)CSc1nnc(Nc2ccc(OC)cc2)s1 (stereo not drawn),6%,6%,21µM*,.,2%
